Compound activity from PubChem.
Only some compounds are listed: those with a hit (about 1.1% of all), similar ones and a draw of the others.
MIN6 prolif = MIN6 beta-cell proliferation induction. MIN6 cells proliferation, ATPlite luminescence, 48 h; cells starved in 0.2% serum; 100% = growth in 10% serum. proliferation, % at 10 µM. hit rate 0.29% among 330,000;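 active means compounds whose signal lies at least 3.5 SD above the mean of all wells on their plate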;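 further: 0% = DMSO-treated cells in low-serum medium and 100% = 10% serum control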
APOBEC3G inh = inhibitors of human APOBEC3G DNA deaminase | Q9HC16 | recombinant A3G, ssDNA deamination FAM/TAMRA fluorescence | inhibition, % at 20 µM | hit rate 0.28% among 330,000;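 active means inhibition of at least 40% at 20 µM, with no more than 30% in the related APOBEC3A deaminase screen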;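 further: plate controls were DMSO wells with A3G for no effect and wells lacking A3G enzyme for full effect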
Target sequence (Q9HC16 whole entry, looked up): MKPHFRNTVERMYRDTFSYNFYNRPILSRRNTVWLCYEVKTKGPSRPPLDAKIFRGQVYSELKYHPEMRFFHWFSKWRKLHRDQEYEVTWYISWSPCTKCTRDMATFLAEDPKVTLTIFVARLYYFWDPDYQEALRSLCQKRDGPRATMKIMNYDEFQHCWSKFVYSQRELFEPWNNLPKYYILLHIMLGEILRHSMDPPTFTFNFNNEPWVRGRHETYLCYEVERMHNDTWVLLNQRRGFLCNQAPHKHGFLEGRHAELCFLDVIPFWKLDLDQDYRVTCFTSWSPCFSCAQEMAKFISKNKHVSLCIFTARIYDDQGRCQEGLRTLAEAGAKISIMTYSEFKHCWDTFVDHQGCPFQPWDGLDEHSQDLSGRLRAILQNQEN
APOBEC3A inh = human APOBEC3A DNA deaminase inhibition; P31941; recombinant A3A, FAM/TAMRA ssDNA deamination fluorescence; hit rate 0.41% among 330,000; inhibition, % at 20 µM;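 active means at least 40% inhibition at 20 µM here, with at most 30% in a related deaminase screen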;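 further: plate controls were A3A with DMSO for no effect and wells lacking A3A enzyme for full effect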
Target sequence (P31941 whole entry, looked up): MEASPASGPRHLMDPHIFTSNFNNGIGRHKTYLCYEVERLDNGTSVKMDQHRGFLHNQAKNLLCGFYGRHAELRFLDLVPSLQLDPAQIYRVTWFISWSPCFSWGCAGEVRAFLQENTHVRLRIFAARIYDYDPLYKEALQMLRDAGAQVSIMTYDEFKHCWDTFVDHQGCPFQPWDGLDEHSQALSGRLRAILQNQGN
A1 inh = inhibitors of the anti-apoptotic protein A1, read as caspase activation | MEF A1-2A-BIM cells, Caspase-Glo 3/7 luminescence, 3 h; percent of clofoctol response, vehicle zero | caspase activation, % (no concentration beside the values) | hit rate 0.066% among 330,000 | AID 2462;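 active means over half of replicate activation scores above 10%, or exactly half above 10 with the replicate mean above 10; inconclusive means replicate mean below 10 yet half the replicates above 10; inactive means over half of replicates below 10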
Active calls of the source: *; u = inconclusive; x = not tested or not shown.

SMILES	MIN6 prolif	APOBEC3G inh	APOBEC3A inh	A1 inh
COc1ccc(-c2cc3ccccc3oc2=O)cc1NC(=S)NC(=O)c1ccc2c(c1)OCCO2	-3.0	4.6	3.3	25.8*
CCCCCn1cnnc1SCC(=O)c1c(N)n(C2CC2)c(=O)[nH]c1=O	-4.5	-5.1	-1.2	x
CC(=O)N1c2ccccc2C2(O)N=C(C)SC12 (stereo not drawn)	-5.7	45.7*	-1.3	0.3
COCCCNC(=O)c1ccc2c3c(onc13)-c1ccccc1C2=O	-4.3	-3.2	2.9	-1.4
O=C(CNC(=O)CNC(=O)c1ccc(Cl)cc1Cl)NCc1cccc(Cl)c1	-1.0	11.7	39.1	0.9
CCC1CCCCN1Cc1ccc(N)cc1 (stereo not drawn)	-2.5	-2.7	1.0	0.6
Cc1ccccc1/C=C/C(=O)c1ccc([N+](=O)[O-])o1	-8.0	-11.5	0.8	10.9*
CC(OC(=O)c1ccccn1)C(=O)Nc1ccc2c(c1)OCCO2 (stereo not drawn)	-5.4	-3.0	-2.0	2.6
COC(=O)c1ccc(/C=N/Nc2nc(-c3ccccc3)cs2)cc1	0.0	-0.9	-1.3	-0.2
Cc1ccc(NC(=O)CSc2nc3ccc(Nc4nc(N5CCOCC5)nc(N5CCOCC5)n4)cc3s2)cc1	-5.9	-0.3	0.9	10.0*
CCN1/C(=C/c2ccc3cc(C)ccc3[n+]2CC)Sc2ccc3sccc3c21	-6.0	39.8	103.4	-0.9
O=C(COC(=O)c1ccccc1O)Nc1cc([N+](=O)[O-])ccc1Cl	-3.6	-4.5	-3.4	1.1
COc1ccccc1C(=O)NC(CCSC)C(=O)NCC(c1cccs1)N1CCOCC1 (stereo not drawn)	-7.4	0.4	-3.6	-0.4
CC[C@H](C)[C@@H]1NC(=O)c2cc([N+](=O)[O-])cc(F)c2NCCCC[C@@H](C(N)=O)NC(=O)[C@H](CC(N)=O)NC1=O	-4.2	-7.2	-5.9	2.0
CCOc1ccc(CCNC(=O)CSc2cc(=O)n(C)c3ccccc23)cc1OCC	0.0*	-3.1	-1.7	1.0
COc1ccccc1/C=N/OCc1cc(C(C)=O)ccc1OC	-2.7	-11.6	-5.2	1.0
N#Cc1c(N)sc(=S)c2c1CCN(Cc1ccccc1)C2	-4.5	53.0*	-2.3	x
Cc1nn(CC(=O)NC(=O)NC2CCCC(C)C2C)c(=O)c(C#N)c1C (stereo not drawn)	-0.9	-8.1	-0.5	-0.1
CC1=NNC(=O)/C1=C\c1cn(-c2ccccc2)nc1-c1cccs1	-5.9	-2.1	1.3	15.6*
CC(C)c1cccc(-c2ccc3c(c2)S(=O)(=O)c2cccc(C(=O)NCc4ccccc4Cl)c2C3=O)c1	-5.6	1.1	3.6	12.1*
Cc1cc(C)c(NC(=O)CNC(=O)c2ccc3ncsc3c2)c(C)c1	-3.9	-5.7	13.1	-0.4
Cc1cccnc1NC(=O)CCc1nnc2ccc(N3CCC4(CC3)OCCO4)nn12	-1.9	5.4	2.4	0.8
O=C(NCc1ccc2c(c1)OCO2)C1CCN(c2ncccn2)CC1	2.7	-3.0	-1.1	5.2*
CCc1nc2ccccc2c(C(=O)Nc2cccc(C)c2)c1C	-1.3	1.9	-6.5	0.6
CN(C)NC1=CC(=[N+]2CCCC2)CC(C)(C)C1	-1.2	0.0	19.1	0.1
SMILES	MIN6 prolif	APOBEC3G inh	APOBEC3A inh	A1 inh
Clc1nssc1=Nc1nncs1	-7.4	71.3*	-2.1	1.9
O=C1OC(Nc2ccc(F)c([N+](=O)[O-])c2)c2ccccc21 (stereo not drawn)	0.2	-5.4	5.5	-0.1
CCOc1ccc(CNC2CCCCCCC2)cc1OC	3.8	-10.1	-6.7	12.3*
COc1ccc(OC)c(C2C(C(C)=O)=C(O)C(=O)N2Cc2cccnc2)c1 (stereo not drawn)	-3.6	-4.0	-6.7	5.2*
COc1ccccc1-c1cc(C(F)(F)F)nc(S(=O)(=O)CCCC(=O)N2CCOCC2)n1	-4.2	0.3	3.2	6.1*
CCc1ccc2nc(N(CCCN(C)C)C(=O)c3ccc(S(=O)(=O)N4CCc5ccccc5C4)cc3)sc2c1	-7.5	-10.4	-2.6	23.8*
Cc1ccc(-c2nn3c(C)nnc3s2)cc1NC(=O)c1ccc(-c2ccc(Cl)cc2Cl)o1	-5.4	-2.7	43.2*	0.3
CCOC(=O)C(C(=O)OCC)c1cc(Br)c2noc3c2c1C(=O)c1ccccc1-3	-6.7	15.3	22.6	10.5*
C=CCn1cnnc1SCC(=O)Nc1cccnc1Cl	-6.4	-3.4	-2.8	x
CCOc1cc(/C=C2\SC(=O)N=C2N)ccc1O	0.0*	-4.9	-4.4	0.6
COc1ccc(Cl)cc1NC(=O)NN1CCN(C)CC1	0.2	-3.8	-7.1	0.0
CCOCCOC(=O)c1[nH]c2c(c1C)C(=O)CC(c1cccs1)C2 (stereo not drawn)	-3.9	-4.0	4.9	5.9*
CCOc1ccccc1CSc1nc2ccccc2[nH]1	0.0	-1.4	-0.6	-0.2
COc1ccc(-n2nc(C(=O)NCC(=O)NCCC3=CCCCC3)c3ccccc3c2=O)cc1OC	0.0	-6.3	-0.3	1.1
COc1ccc(CCNC(=O)CCOc2ccc(C)cc2)cc1OC	-5.7	25.9	-1.6	6.1*
CN(CC(=O)Nc1ccc(S(=O)(=O)N2CCCC2)cc1)CC(=O)Nc1cccc(F)c1	-1.0	-2.2	1.1	0.0
Cn1nnnc1SCc1ccc(C(=O)Nc2ccccc2F)cc1	0.0	-5.2	-1.1	-6.4
C#CCOCCOCCOCCNc1nc(N2CCN(C(=O)CCCCCCCCCCNC(=O)[C@H]([C@@H](C)CC)n3cc(CCCCCN)nn3)CC2)nc(N2CCN(C(=O)CCCCCCCCCCNC(=O)[C@@H]([C@H](C)CC)n3cc(CCCCCN)nn3)CC2)n1	-8.2	-4.6	-4.5	6.6*
O=C1C(Cl)=C(NCCCO)C(=O)c2ccccc21	-3.6	-4.9	-2.6	-0.2
O=C1C(SCCO)=C(SCCO)C(=O)c2ccccc21	-8.3	73.3*	-7.5	-2.8
N#Cc1c2ccc(OCC(N)=O)cc2n2ccccc12	8.1*	-9.3	-4.7	-0.1
O=C(O)c1nn(CCSc2ccccc2F)c(=O)c2ccccc12	0.9	9.7	2.3	-0.4
COc1ccccc1N1CCN(S(=O)(=O)c2cc(Br)cnc2N)CC1	-2.7	-5.4	-2.0	0.1
CCOC(=O)Cn1c(N2CCCCCC2)nc2c1c(=O)[nH]c(=O)n2C	2.9	-0.6	-5.6	0.1
O=C(COc1ccccc1)NC1CCS(=O)(=O)C1 (stereo not drawn)	0.4	-7.3	-5.1	-1.6
SMILES	MIN6 prolif	APOBEC3G inh	APOBEC3A inh	A1 inh
Cc1cc(Cl)ccc1OCC(=O)OCC(=O)c1c(N)n(C)c(=O)n(C)c1=O	4.0	-9.1	-4.9	15.6*
NS(=O)(=O)c1ccc(N/N=C/c2cn(-c3ccccc3)nc2-c2ccccc2)c([N+](=O)[O-])c1	-6.1	-3.4	-0.8	5.8*
O=c1c(Cl)c(Cl)cnn1Cc1ccccc1Cl	x	x	x	8.3*
COc1ccc(C(=O)c2c(N)sc3c2CCN(C)C3)cc1	8.0*	-8.1	-3.4	0.2
Cc1cc(C)cc(Cn2ncc(Cl)c(Cl)c2=O)c1	x	x	x	6.7*
O=C(NCCc1ccccc1)c1ccc2c(c1)OCCO2	-7.1	-7.6	0.0	-6.2
C=CCOn1c(=O)c(-c2ccccc2)[n+]([O-])c2ccccc21	-2.2	1.2	1.4	0.0
Cc1cc(C(=O)O)ccc1-n1c(C)cc(/C=C(/C#N)C(=O)Nc2ccccc2)c1C	-3.5	10.6	8.9	1.3
